Active and inactive are the calls of the source. Rule for the calls: active = hit-call score of the fitted dose curve at least 0.9, where 1 is the maximum; inactive = score below 0.9.
How the values were obtained:
Conditions in all cases: mRNA level, 48 h; actives raise or lower the signal
[1] = read-out: catalase (CAT), CAT (gene 847); test: LTEA_HepaRG_CAT: Life Technologies and Expression Analysis (LTEA) Assay for catalase (CAT) using HepaRG (AID 2283452);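 for AC50: TaqMan qRT-PCR signal normalized to ACTB GAPDH and POLR2A housekeeping genes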
In short: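 Expression of CAT was quantified by TaqMan qRT-PCR with ACTB/GAPDH/POLR2A normalization after 48 h chemical exposure of HepaRG. Eight-point half-log series, top 100 uM, in 0.5% DMSO; gain or loss fitted against vehicle.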

[2] = read-out: flavin-containing dimethylaniline monooxygenases 3 (FMO3), FMO3 (gene 2328); test: LTEA_HepaRG_FMO3: Life Technologies and Expression Analysis (LTEA) Assay for flavin-containing dimethylaniline monooxygenases 3 (FMO3) using HepaRG (AID 2283453);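 for AC50: differentiated human HepaRG liver cells in serum-free induction medium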
In short: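 Eight-point concentration-response in serum-free HepaRG cultures (top 100 uM, 0.5% DMSO, 48 h). Read-out: FMO3 mRNA level normalized to three endogenous control genes, fitted bidirectionally versus vehicle.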

[3] = read-out: CFLAR gene, CFLAR (gene 8837); test: LTEA_HepaRG_CFLAR: Life Technologies and Expression Analysis (LTEA) Assay for CFLAR gene using HepaRG (AID 2283455)
In short: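 Transcript level by qRT-PCR (normalized to ACTB, GAPDH and POLR2A) after 48 h chemical exposure of HepaRG cells, top concentration 100 uM with half-log steps, 0.5% DMSO vehicle, duplicates; fitted bidirectionally against DMSO baseline.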

[4] = read-out: Forkhead box O1 (FOXO1), FOXO1 (gene 2308); test: LTEA_HepaRG_FOXO1: Life Technologies and Expression Analysis (LTEA) Assay for Forkhead box O1 (FOXO1) using HepaRG (AID 2283456)
In short: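 FOXO1 transcript quantified by qRT-PCR after 48 h chemical exposure (top 100 uM, half-log steps, 0.5% DMSO) of HepaRG cells, housekeeping-normalized (ACTB/GAPDH/POLR2A). Changes fitted in both directions relative to vehicle.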

[5] = read-out: growth arrest and DNA damage 45 (GADD45A), GADD45A (gene 1647); test: LTEA_HepaRG_GADD45A: Life Technologies and Expression Analysis (LTEA) Assay for growth arrest and DNA damage 45 (GADD45A) using HepaRG (AID 2283458)
In short: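 HepaRG, 48 h exposure, 8 conc. (top 100 uM, half-log steps), 0.5% DMSO vehicle, duplicates. Read-out: qRT-PCR mRNA level, housekeeping-normalized (ACTB/GAPDH/POLR2A). Curves fit bidirectionally vs DMSO baseline.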

[6] = read-out: Forkhead box O3 (FOXO3), FOXO3 (gene 2309); test: LTEA_HepaRG_FOXO3: Life Technologies and Expression Analysis (LTEA) Assay for Forkhead box O3 (FOXO3) using HepaRG (AID 2283459)
In short: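 FOXO3 transcript measured by qRT-PCR (normalized to ACTB, GAPDH, POLR2A) after 48 h exposure of HepaRG cells in serum-free induction medium. Duplicates, eight half-log concentrations up to 100 uM, 0.5% DMSO; gain or loss fitted against DMSO.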

[7] = read-out: growth arrest and DNA damage 45 (GADD45B), GADD45B (gene 4616); test: LTEA_HepaRG_GADD45B: Life Technologies and Expression Analysis (LTEA) Assay for growth arrest and DNA damage 45 (GADD45B) using HepaRG (AID 2283461)
In short: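 HepaRG, ~100,000 cells/well, 48 h plating; serum-free induction medium; cpd 100 uM top, half-log x8, 0.5% DMSO, duplicate, 48 h; lysis in RLT, RNA isolation, qRT-PCR; norm ACTB/GAPDH/POLR2A; bidirectional fit vs DMSO.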

[8] = read-out: ABC Transporter (ABCC3), ABCC3 (gene 8714); test: LTEA_HepaRG_ABCC3: Life Technologies and Expression Analysis (LTEA) Assay for ABC Transporter (ABCC3) using HepaRG (AID 2283462)
In short: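 Human HepaRG, 48 h dosing, 8-pt half-log series from 100 uM, 0.5% DMSO vehicle, duplicates. ABCC3 mRNA by TaqMan qRT-PCR, housekeeping-normalized; bidirectional curve fit vs DMSO.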

[9] = read-out: ABC Transporter (ABCB11), ABCB11 (gene 8647); test: LTEA_HepaRG_ABCB11: Life Technologies and Expression Analysis (LTEA) Assay for ABC Transporter (ABCB11) using HepaRG (AID 2283463)
In short: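 ABCB11 transcript levels quantified by TaqMan qRT-PCR against three housekeeping genes after 48 h chemical exposure of HepaRG cultures. Concentrations up to 100 uM in half-log steps, 0.5% DMSO vehicle; both induction and suppression scored.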

[10] = read-out: ABC Transporter (ABCC2), ABCC2 (gene 1244); test: LTEA_HepaRG_ABCC2: Life Technologies and Expression Analysis (LTEA) Assay for ABC Transporter (ABCC2) using HepaRG (AID 2283464)
In short: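 HepaRG, 48 h post-plating; serum-free induction medium; cpd 8-pt, 100 uM top, half-log, 0.5% DMSO, duplicate, 48 h. Readout: ABCC2 mRNA by qRT-PCR, norm. ACTB/GAPDH/POLR2A. Bidirectional fit vs DMSO baseline.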

[11] = read-out: Broad substrate specificity ATP-binding cassette transporter ABCG2 (Homo sapiens) (UniProt Q9UNQ0); test: LTEA_HepaRG_ABCG2: Life Technologies and Expression Analysis (LTEA) Assay for ABC Transporter (ABCG2) using HepaRG (AID 2283465)
In short: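 ABCG2 transcript was quantified by TaqMan qRT-PCR against three housekeeping genes in HepaRG cells. Cells were treated in duplicate for 48 h across an 8-point half-log series up to 100 uM, with 0.5% DMSO vehicle. Gain or loss versus DMSO was fit.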

[12] = read-out: ATP-citrate lyase (ACLY), ACLY (gene 47); test: LTEA_HepaRG_ACLY: Life Technologies and Expression Analysis (LTEA) Assay for ATP-citrate lyase (ACLY) using HepaRG (AID 2283466)
In short: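 ACLY mRNA quantified by qRT-PCR on Fluidigm arrays against three housekeeping genes, after 48 h chemical treatment of HepaRG cells (top concentration 100 uM, half-log steps, 0.5% DMSO vehicle). Up- or down-regulation fitted relative to DMSO.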

[13] = read-out: Peroxisomal acyl-coenzyme A oxidase 1 (ACOX1) gene, ACOX1 (gene 51); test: LTEA_HepaRG_ACOX1: Life Technologies and Expression Analysis (LTEA) Assay for Peroxisomal acyl-coenzyme A oxidase 1 (ACOX1) gene using HepaRG (AID 2283467)
In short: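 ACOX1 transcript levels were quantified by TaqMan qRT-PCR against three housekeeping genes after 48 h chemical exposure of differentiated human HepaRG cells. Exposure used eight half-log steps topping at 100 uM, 0.5% DMSO vehicle, in duplicate. Bidirectional curve fits were made relative to DMSO.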

[14] = read-out: Bcl-2 (BAD) gene, BAD (gene 572); test: LTEA_HepaRG_BAD: Life Technologies and Expression Analysis (LTEA) Assay for Bcl-2 (BAD) gene using HepaRG (AID 2283469)
In short: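 Read-out: qRT-PCR of BAD mRNA, normalized to three housekeeping genes. Human HepaRG cultures got 48 h chemical exposure in 0.5% DMSO, duplicate eight-point half-log series topping at 100 uM. Gain or loss of signal fitted versus DMSO vehicle.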

[15] = read-out: Bcl-2 (BAX) gene, BAX (gene 581); test: LTEA_HepaRG_BAX: Life Technologies and Expression Analysis (LTEA) Assay for Bcl-2 (BAX) gene using HepaRG (AID 2283470)
In short: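 qRT-PCR read-out of BAX mRNA, normalized to three housekeeping genes, after 48 h chemical exposure of human HepaRG cells in serum-free induction medium; eight-point half-log series, top 100 uM, 0.5% DMSO vehicle; bidirectional fit versus DMSO.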

[16] = read-out: adenosine kinase (ADK) gene, ADK (gene 132); test: LTEA_HepaRG_ADK: Life Technologies and Expression Analysis (LTEA) Assay for adenosine kinase (ADK) gene using HepaRG (AID 2283471)
In short: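 ADK expression quantified by qRT-PCR, normalised to three housekeeping genes, after 48 h exposure of HepaRG cells to eight concentrations (top 100 uM, half-log steps, duplicate, 0.5% DMSO). Up- or down-regulation fitted relative to vehicle.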

[17] = read-out: ABC Transporter (ABCB1), ABCB1 (gene 5243); test: LTEA_HepaRG_ABCB1: Life Technologies and Expression Analysis (LTEA) Assay for ABC Transporter (ABCB1) using HepaRG (AID 2283460)
In short: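 ABCB1 transcript level measured by TaqMan qRT-PCR against three housekeeping genes after 48 h chemical exposure of differentiated HepaRG cells. Top concentration 100 uM, half-log steps, eight points, 0.5% DMSO vehicle; bidirectional fit relative to DMSO.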

[18] = read-out: Alkaline Phosphatase, Placental (ALPP) gene, ALPP (gene 250); test: LTEA_HepaRG_ALPP: Life Technologies and Expression Analysis (LTEA) Assay for Alkaline Phosphatase, Placental (ALPP) gene using HepaRG (AID 2283468);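 for AC50: differentiated human HepaRG liver cells in serum-free induction medium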
In short: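 HepaRG, 48 h plating then 48 h dosing, serum-free induction medium, 0.5% DMSO. 8 conc, half-log, max 100 uM, duplicates. Endpoint: ALPP transcript by qRT-PCR, housekeeping-normalized; gain or loss fitted vs DMSO.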

[19] = read-out: Cytochrome P450 (CYP1A1), CYP1A1 (gene 1543); test: LTEA_HepaRG_CYP1A1: Life Technologies and Expression Analysis (LTEA) Assay for Cytochrome P450 (CYP1A1) using HepaRG (AID 2283454)
In short: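 HepaRG, 48 h post-plating switched to serum-free induction medium; 8-pt conc-response (top 100 uM, half-log, 0.5% DMSO), duplicates, 48 h. Lysis in RLT, TaqMan qRT-PCR for CYP1A1; gain or loss vs DMSO.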

Measured: AC50

Chain of Broad substrate specificity ATP-binding cassette transporter ABCG2 (Homo sapiens) (Q9UNQ0 whole entry, looked up): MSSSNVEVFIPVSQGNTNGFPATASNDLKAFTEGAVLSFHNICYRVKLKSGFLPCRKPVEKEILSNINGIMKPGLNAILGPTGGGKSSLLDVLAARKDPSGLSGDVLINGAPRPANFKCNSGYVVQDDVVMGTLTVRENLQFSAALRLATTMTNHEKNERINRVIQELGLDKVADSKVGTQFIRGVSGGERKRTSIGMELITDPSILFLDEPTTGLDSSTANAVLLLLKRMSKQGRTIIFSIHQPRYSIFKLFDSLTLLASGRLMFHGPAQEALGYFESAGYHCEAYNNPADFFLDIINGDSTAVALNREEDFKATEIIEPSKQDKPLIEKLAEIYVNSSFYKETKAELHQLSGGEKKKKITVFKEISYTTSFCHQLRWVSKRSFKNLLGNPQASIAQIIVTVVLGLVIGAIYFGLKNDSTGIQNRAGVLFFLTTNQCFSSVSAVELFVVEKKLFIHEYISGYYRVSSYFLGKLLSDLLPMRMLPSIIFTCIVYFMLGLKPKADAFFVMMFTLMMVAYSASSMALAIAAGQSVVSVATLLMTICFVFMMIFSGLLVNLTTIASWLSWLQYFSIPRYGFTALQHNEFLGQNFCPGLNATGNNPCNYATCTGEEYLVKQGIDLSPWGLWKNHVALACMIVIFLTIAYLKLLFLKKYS

O=[N+]([O-])c1ccc(Oc2ccc(Cl)cc2Cl)cc1
inactive: [1] | [3] | [4] | [5] | [6] | [7] | [8] | [10] | [12] | [13] | [14] | [15] | [16]
active: [2] 50 µM | [9] 11.5 µM | [11] 14.5 µM

CC(O)CCO (stereo unspecified)
inactive: [1] | [2] | [3] | [4] | [5] | [6] | [17] | [7] | [8] | [9] | [10] | [11] | [12] | [13] | [18] | [14] | [15] | [16]

ClCCOCCCl
inactive: [1] | [2] | [19] | [4] | [5] | [6] | [17] | [7] | [8] | [9] | [10] | [11] | [12] | [13] | [18] | [14] | [15] | [16]

CCOC(=O)[C@]1(c2ccccc2)Oc2ccccc2[C@@H]1N
inactive: [6] | [17] | [8] | [12] | [14] | [16]
active: [1] 88.2 µM | [2] 78.6 µM | [19] 13 µM | [5] 76.2 µM | [7] 76.8 µM | [9] 78.7 µM | [10] 82.2 µM | [11] 50 µM | [13] 87.5 µM | [18] 50 µM | [15] 75.7 µM

CC(C)(C)OOC(=O)c1ccccc1
active: [19] 83.2 µM
inactive: [1] | [2] | [5] | [6] | [17] | [7] | [8] | [9] | [10] | [11] | [12] | [13] | [18] | [14] | [15] | [16]

COC(=O)Nc1nc2ccccc2[nH]1
inactive: [1] | [2] | [3] | [5] | [6] | [17] | [7] | [8] | [9] | [10] | [11] | [12] | [13] | [18] | [14] | [15] | [16]

[O-][Cl+]O
inactive: [1] | [2] | [3] | [4] | [5] | [6] | [17] | [7] | [8] | [9] | [10] | [11] | [12] | [13] | [18] | [14] | [15] | [16]
